In article PMC7862700, “An all-to-all approach to the identification of sequence-specific readers for epigenetic DNA modifications on cytosine” one finds binding signal data, which are given here for 1 sequence.

Experiment in all cases: DAPPL (digital affinity profiling via proximity ligation, sequencing); 10 mM Tris-HCl pH 7.5, 50 mM NaCl, 1 mM DTT, 4% glycerol, room temperature, 30 min; GST-TFs on glutathione beads, 16-mer random dsDNA library, 0.1% formaldehyde crosslink after washing; high values mean tight binding
For assay [1], the target named is T1, FLI1 (Homo sapiens, UniProt Q01543 1-452).
T1 sequence: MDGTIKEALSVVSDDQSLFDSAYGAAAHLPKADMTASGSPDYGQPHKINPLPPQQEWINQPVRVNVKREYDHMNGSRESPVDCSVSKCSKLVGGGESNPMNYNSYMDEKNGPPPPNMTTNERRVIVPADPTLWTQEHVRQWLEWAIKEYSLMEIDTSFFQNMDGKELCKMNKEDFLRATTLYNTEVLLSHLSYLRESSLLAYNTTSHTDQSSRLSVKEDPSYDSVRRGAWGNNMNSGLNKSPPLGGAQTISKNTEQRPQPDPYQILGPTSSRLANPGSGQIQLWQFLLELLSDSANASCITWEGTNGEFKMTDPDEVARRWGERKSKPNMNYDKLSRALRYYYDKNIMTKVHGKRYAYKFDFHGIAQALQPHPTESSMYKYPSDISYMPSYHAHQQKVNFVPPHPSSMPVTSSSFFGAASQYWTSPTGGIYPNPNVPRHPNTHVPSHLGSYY
Conditions: protein: recombinant; tags: N-terminal GST; dsDNA, one strand shown. In a few lines:
(§1)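 Yeast served to express human transcription factors as GST fusions, which were then captured on glutathione beads and labelled with DNA barcodes. Pooled with a tag-only sample, they were incubated with 200 nmole of a 16-mer random double-stranded DNA library for 30 min at room temperature in Tris/NaCl/DTT/glycerol buffer, washed, crosslinked with 0.1% formaldehyde, ligated by proximity, amplified by PCR and sequenced. Dividing each hexamer's read frequency for a factor by its frequency for the tag-only sample gives the binding signal.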

In assay [2] the target is T2, ELK1 (Homo sapiens, UniProt P19419 1-428).
T2 sequence: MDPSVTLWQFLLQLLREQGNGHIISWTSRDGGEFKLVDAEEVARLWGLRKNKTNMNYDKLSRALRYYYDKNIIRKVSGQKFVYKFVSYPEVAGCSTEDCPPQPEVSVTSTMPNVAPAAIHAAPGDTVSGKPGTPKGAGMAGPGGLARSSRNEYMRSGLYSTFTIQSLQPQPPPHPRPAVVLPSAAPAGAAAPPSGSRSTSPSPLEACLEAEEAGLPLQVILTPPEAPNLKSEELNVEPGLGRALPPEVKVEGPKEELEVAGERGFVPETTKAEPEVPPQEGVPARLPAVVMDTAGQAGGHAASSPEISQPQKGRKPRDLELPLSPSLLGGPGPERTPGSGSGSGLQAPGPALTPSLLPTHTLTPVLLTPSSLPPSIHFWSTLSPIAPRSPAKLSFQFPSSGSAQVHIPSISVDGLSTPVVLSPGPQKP
Conditions: protein: recombinant; tags: N-terminal GST; dsDNA, one strand shown. In a few lines:
as §1

Assay [3] deals with T3, GABPA (Homo sapiens, UniProt Q06546 1-454).
T3 sequence: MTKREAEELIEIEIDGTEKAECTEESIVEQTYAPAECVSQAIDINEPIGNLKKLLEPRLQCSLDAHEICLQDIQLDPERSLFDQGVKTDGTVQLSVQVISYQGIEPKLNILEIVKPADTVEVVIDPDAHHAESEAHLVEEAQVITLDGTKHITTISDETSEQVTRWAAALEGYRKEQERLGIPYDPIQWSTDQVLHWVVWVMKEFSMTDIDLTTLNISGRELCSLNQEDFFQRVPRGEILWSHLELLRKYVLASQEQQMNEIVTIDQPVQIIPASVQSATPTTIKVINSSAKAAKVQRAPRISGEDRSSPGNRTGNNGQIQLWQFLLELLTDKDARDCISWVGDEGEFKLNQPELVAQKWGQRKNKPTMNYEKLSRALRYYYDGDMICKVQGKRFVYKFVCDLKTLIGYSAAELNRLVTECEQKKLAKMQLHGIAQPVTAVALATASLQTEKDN
Conditions: protein: recombinant; tags: N-terminal GST; dsDNA, one strand shown. The procedure, abridged: as §1

The target of assay [4] is T4, ERG (Homo sapiens, UniProt P11308 1-479).
T4 sequence: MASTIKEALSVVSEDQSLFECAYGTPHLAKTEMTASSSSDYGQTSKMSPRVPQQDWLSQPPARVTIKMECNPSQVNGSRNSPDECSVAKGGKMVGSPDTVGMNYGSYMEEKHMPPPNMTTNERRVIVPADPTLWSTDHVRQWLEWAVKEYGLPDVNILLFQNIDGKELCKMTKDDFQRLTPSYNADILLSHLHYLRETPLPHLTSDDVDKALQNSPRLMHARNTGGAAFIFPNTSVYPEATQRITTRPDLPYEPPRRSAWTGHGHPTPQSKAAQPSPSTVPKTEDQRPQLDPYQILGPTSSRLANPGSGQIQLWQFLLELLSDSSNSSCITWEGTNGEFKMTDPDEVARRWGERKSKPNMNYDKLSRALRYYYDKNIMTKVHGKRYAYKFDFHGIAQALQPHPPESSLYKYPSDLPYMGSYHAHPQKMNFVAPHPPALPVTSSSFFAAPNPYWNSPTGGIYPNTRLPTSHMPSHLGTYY
Particulars: protein: recombinant; tags: N-terminal GST; dsDNA, one strand shown. The procedure, abridged:
as §1

Assay [5] deals with ELF1 (Homo sapiens, UniProt P32519 1-619). Particulars: protein: recombinant; tags: N-terminal GST; dsDNA, one strand shown. The procedure, abridged: as §1
Chain of ELF1 (P32519 whole entry): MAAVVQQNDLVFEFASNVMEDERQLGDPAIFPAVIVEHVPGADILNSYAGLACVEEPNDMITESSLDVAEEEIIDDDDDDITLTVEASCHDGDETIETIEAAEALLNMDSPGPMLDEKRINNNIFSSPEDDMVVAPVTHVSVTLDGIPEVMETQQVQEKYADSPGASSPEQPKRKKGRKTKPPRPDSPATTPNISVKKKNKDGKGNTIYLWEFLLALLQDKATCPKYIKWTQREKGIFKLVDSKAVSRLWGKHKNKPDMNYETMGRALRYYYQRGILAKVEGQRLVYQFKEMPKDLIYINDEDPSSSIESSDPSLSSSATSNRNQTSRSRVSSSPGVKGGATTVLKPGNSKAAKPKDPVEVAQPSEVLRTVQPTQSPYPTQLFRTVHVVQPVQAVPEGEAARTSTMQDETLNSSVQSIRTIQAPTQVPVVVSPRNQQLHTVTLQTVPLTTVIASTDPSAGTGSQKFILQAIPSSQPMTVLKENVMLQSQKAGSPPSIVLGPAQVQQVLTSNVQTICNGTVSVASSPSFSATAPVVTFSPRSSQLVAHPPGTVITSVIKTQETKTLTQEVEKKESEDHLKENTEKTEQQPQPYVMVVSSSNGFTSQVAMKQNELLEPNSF
The target of assay [6] is T5, EHF (Homo sapiens, UniProt Q9NZC4 1-300).
T5 sequence: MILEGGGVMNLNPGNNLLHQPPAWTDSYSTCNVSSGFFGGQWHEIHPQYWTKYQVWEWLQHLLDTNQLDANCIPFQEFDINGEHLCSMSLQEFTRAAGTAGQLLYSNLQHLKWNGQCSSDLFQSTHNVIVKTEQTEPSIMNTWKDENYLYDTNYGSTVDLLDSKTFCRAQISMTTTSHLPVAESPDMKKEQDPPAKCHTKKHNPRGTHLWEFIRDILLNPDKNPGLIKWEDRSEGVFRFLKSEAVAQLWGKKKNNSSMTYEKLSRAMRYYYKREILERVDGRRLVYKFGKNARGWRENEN
Particulars: protein: recombinant; tags: N-terminal GST; dsDNA, one strand shown. In a few lines: as §1

In assay [7] the target is SPI1 (Homo sapiens, UniProt P17947 1-270). Particulars: protein: recombinant; tags: N-terminal GST; dsDNA, one strand shown. The procedure, abridged:
as §1

In assay [8] the target is SPIB (Homo sapiens, UniProt Q01892 1-262). Particulars: protein: recombinant; tags: N-terminal GST; dsDNA, one strand shown. In a few lines: as §1
Chain of SPIB (Q01892 whole entry): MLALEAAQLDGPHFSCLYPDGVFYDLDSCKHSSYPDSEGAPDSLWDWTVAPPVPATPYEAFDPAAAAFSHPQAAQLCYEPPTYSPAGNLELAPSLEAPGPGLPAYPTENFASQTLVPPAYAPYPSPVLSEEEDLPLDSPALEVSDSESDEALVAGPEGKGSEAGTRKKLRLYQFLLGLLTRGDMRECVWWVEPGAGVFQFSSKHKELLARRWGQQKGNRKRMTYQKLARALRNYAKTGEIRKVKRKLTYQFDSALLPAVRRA
For assay [9], the target named is T6, ELK3 (Homo sapiens, UniProt P41970 1-407).
T6 sequence: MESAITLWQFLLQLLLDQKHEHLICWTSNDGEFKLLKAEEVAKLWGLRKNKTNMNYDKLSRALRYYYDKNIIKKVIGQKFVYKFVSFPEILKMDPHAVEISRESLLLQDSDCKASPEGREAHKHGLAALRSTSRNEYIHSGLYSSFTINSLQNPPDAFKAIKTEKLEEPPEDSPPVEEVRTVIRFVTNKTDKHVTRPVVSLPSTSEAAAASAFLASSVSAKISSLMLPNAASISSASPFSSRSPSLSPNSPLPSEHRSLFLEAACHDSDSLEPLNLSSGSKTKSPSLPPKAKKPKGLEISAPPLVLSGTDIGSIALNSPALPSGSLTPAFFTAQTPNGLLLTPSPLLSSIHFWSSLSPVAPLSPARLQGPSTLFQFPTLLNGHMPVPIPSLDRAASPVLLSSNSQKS
Particulars: protein: recombinant; tags: N-terminal GST; dsDNA, one strand shown. The procedure, abridged: as §1

Assay [10] concerns the target T7, FEV (Homo sapiens, UniProt Q99581 1-238).
T7 sequence: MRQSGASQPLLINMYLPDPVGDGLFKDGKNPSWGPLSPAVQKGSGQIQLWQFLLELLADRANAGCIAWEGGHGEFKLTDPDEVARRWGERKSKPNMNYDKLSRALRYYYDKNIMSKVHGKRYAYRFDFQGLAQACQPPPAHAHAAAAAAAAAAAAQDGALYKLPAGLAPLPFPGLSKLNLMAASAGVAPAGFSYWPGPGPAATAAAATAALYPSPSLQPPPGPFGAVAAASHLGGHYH
Particulars: protein: recombinant; tags: N-terminal GST; dsDNA, one strand shown. The procedure, abridged:
as §1

Assay [11] deals with ETV5 (Homo sapiens, UniProt P41161 1-510). Conditions: protein: recombinant; tags: N-terminal GST; dsDNA, one strand shown. In a few lines: as §1
Chain of ETV5 (P41161 whole entry): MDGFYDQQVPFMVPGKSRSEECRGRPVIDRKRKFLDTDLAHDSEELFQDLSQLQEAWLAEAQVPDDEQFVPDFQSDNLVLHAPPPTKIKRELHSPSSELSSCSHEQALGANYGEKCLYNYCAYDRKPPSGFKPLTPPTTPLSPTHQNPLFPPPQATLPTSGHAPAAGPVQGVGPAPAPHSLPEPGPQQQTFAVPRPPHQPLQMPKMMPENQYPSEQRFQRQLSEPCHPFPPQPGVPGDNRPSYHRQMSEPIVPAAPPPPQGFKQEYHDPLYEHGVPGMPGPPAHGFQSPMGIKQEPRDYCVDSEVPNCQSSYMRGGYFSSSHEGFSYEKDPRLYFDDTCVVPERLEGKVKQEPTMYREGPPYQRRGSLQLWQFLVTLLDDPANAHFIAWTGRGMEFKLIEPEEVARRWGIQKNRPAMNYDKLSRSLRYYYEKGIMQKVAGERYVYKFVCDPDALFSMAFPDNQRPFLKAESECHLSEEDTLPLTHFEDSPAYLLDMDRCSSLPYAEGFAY
Assay [12] deals with HSF1 (Homo sapiens, UniProt Q00613 1-529). Particulars: protein: recombinant; tags: N-terminal GST; chain copies: 3; dsDNA, one strand shown. In a few lines:
as §1

The target of assay [13] is T8, SPIC (Homo sapiens, UniProt Q8N5J4 1-248).
T8 sequence: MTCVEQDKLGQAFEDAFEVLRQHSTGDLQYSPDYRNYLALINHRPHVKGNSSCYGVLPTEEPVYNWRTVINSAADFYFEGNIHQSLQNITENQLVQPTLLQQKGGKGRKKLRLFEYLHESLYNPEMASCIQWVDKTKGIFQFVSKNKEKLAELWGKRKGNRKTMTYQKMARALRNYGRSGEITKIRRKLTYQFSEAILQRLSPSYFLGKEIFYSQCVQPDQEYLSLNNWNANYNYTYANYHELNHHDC
Particulars: protein: recombinant; tags: N-terminal GST; dsDNA, one strand shown. The procedure, abridged:
as §1

The target in assay [14] is ELF4 (Homo sapiens, UniProt Q99607 1-663). Particulars: protein: recombinant; tags: N-terminal GST; dsDNA, one strand shown. The procedure, abridged: as §1
Chain of ELF4 (Q99607 whole entry): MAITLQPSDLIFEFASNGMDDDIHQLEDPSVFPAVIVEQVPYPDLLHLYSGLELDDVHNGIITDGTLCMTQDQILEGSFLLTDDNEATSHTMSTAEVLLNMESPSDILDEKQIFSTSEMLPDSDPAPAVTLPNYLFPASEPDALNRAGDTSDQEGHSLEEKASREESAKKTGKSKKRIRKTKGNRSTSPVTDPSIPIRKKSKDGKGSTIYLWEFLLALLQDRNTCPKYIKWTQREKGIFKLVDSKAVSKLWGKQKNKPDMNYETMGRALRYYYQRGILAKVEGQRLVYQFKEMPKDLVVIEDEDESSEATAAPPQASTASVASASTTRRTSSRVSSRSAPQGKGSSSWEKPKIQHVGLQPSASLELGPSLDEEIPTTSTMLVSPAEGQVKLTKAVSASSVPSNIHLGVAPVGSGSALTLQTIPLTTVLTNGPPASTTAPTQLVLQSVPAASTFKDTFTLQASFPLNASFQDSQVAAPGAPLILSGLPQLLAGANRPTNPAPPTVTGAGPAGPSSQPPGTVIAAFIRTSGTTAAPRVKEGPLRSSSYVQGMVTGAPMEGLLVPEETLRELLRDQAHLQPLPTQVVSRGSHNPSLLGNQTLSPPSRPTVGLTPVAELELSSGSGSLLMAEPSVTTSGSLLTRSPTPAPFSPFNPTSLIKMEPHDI
Assay [15] deals with T9, ELK4 (Homo sapiens, UniProt P28324-2 1-405).
T9 sequence: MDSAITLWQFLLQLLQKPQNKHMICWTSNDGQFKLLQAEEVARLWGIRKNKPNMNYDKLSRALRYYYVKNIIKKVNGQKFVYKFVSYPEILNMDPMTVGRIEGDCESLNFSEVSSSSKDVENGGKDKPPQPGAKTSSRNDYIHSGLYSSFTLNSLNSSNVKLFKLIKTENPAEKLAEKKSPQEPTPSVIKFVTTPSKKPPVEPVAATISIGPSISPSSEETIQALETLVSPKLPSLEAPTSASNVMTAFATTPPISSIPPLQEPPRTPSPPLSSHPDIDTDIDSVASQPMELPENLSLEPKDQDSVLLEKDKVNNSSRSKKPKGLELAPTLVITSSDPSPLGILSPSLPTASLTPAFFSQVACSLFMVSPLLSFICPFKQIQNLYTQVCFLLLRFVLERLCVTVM
Conditions: protein: recombinant; tags: N-terminal GST; dsDNA, one strand shown. The procedure, abridged:
as §1

Assay [16] has as its target T10, ELF3 (Homo sapiens, UniProt P78545 1-371).
T10 sequence: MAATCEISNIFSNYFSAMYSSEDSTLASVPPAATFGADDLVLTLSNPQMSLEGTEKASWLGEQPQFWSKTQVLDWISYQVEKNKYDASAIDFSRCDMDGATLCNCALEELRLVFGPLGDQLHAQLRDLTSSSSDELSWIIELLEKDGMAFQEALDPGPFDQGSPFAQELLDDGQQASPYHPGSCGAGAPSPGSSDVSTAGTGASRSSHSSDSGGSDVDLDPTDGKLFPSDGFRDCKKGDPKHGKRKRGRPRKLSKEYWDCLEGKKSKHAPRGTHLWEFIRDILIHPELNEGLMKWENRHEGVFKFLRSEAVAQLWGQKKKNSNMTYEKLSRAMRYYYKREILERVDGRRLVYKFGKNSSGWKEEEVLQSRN
Particulars: protein: recombinant; tags: N-terminal GST; dsDNA, one strand shown. In a few lines:
as §1

The target in assay [17] is CRX (Homo sapiens, UniProt O43186 1-299). Particulars: protein: recombinant; tags: N-terminal GST; dsDNA, one strand shown. The procedure, abridged:
as §1

The target in assay [18] is ETV1 (Homo sapiens, UniProt P50549 1-477). Particulars: protein: recombinant; tags: N-terminal GST; dsDNA, one strand shown. In a few lines: as §1
Chain of ETV1 (P50549 whole entry): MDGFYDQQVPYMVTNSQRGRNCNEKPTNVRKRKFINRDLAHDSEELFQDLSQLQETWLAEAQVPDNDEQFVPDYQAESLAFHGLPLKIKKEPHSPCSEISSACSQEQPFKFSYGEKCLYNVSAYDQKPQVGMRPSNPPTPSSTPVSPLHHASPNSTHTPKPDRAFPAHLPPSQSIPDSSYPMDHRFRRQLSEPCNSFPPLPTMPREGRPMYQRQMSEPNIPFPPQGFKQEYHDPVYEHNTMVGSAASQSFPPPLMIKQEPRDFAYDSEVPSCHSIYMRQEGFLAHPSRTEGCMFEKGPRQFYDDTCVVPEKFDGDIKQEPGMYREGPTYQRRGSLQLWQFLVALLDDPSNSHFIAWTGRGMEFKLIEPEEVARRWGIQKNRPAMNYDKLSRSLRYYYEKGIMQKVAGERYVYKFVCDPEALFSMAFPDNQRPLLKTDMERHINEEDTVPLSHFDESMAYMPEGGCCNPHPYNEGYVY

Chain of CRX (O43186 whole entry): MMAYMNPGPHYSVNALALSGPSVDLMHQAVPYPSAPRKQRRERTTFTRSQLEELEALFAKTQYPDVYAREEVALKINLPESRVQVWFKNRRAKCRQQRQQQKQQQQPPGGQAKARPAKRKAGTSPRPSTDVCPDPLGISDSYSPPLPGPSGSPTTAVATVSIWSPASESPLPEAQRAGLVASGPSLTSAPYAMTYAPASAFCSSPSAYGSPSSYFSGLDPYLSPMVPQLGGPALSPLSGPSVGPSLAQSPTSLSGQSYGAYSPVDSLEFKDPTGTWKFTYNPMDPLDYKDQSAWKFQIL
Chain of HSF1 (Q00613 whole entry): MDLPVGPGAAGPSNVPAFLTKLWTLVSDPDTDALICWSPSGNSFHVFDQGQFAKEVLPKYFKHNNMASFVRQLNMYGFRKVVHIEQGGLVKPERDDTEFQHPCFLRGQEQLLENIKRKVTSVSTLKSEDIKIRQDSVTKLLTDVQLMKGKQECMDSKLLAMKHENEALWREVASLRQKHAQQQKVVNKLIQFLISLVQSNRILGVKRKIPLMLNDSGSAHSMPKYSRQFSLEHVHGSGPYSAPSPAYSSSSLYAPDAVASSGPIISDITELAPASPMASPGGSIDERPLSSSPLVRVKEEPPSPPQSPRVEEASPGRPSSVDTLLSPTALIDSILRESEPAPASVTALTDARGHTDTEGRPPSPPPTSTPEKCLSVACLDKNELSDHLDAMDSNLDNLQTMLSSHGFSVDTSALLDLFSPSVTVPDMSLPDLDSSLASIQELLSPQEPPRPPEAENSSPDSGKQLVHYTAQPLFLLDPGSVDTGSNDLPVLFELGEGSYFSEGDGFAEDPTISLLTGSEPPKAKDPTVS

Turning to TCCCAA, the binding signal in assay [1] is 1.14 fold enrichment (6-mer frequency, TF over GST control); in assay [2], 1.2 fold enrichment (6-mer frequency, TF over GST control); in assay [3], 1.25 fold enrichment (6-mer frequency, TF over GST control); in assay [4], 1.28 fold enrichment (6-mer frequency, TF over GST control); in [5], 1.3 fold enrichment (6-mer frequency, TF over GST control); in assay [6] it was 1.31 fold enrichment (6-mer frequency, TF over GST control). The binding signal in assay [7] was 1.2 fold enrichment (6-mer frequency, TF over GST control); in assay [8] it was 1.15 fold enrichment (6-mer frequency, TF over GST control); in assay [9], 1.28 fold enrichment (6-mer frequency, TF over GST control); in [10], 1.17 fold enrichment (6-mer frequency, TF over GST control); in [11], 1.2 fold enrichment (6-mer frequency, TF over GST control); in [12], 1.11 fold enrichment (6-mer frequency, TF over GST control). For the same sequence, the binding signal in assay [13] was 1.17 fold enrichment (6-mer frequency, TF over GST control); in assay [14] it was 1.24 fold enrichment (6-mer frequency, TF over GST control); in assay [15], 1.09 fold enrichment (6-mer frequency, TF over GST control); in [16], 1.16 fold enrichment (6-mer frequency, TF over GST control); in assay [17] it was 1.23 fold enrichment (6-mer frequency, TF over GST control); in assay [18], 1.2 fold enrichment (6-mer frequency, TF over GST control).
